The text below walks through data of PubChem BioAssay (NCI).

The panel holds about 83,000 compounds, 20% with a hit somewhere; the sample as a whole holds those more often.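 Single-concentration screen, 48 h exposure, 96-well plates. Endpoint: percent growth. Below 10 = active.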 Unmarked numbers belong to inactive results. Activity calls are given as the source filed them.

Common to all, as to test: NCI-60 one-dose screen, 48 h (100 = growth as untreated, 0 = no growth, -100 = all killed)
Conditions in all cases: 10 µM unless noted

The subject of test [1] is NCI-H23 lung.
Test [2] concerns NCI-H226 lung.
In test [3] the test system is NCI-H322M lung.
Test [4] relates to HOP-62 NSCLC.
In test [5] the test system is NCI-H460 lung.
The test system of test [6] is HOP-92 NSCLC.
Test [7] deals with NCI-H522 lung.
Test [8] has as its system A549/ATCC NSCLC.
Test [9] has as its system 786-0 renal.
The test system of test [10] is COLO 205 colon.

As for `CN(C)[C@@H]1C(=O)C(C(=O)NCc2nc3[nH]cnc(=S)c3[nH]2)=C(O)[C@@]2(O)C(=O)C3=C(O)c4c(O)cccc4[C@@](C)(O)[C@H]3C[C@@H]12`, the growth in test [1] is 58.7%; in [2] it was 49.5%; in test [3], 37.9%; in test [4], 18.4%; in [5], 63.8%; in [6], 25.2%. Moreover, the growth in test [7] is 33.3%; in [8], 101%; in test [9], 19.6%; in test [10] it was 88%.

On to `CC(C)CC1C(=O)N2CCC[C@H]2C2(O)O[C@](NC(=O)C3C=C4c5cccc6[nH]c(Br)c(c56)C[C@H]4N(C)C3)(C(C)C)C(=O)N12` (some centres not stated), for which the growth was 71.1% in test [1]; 59.5% in [2]; 71.8% in [3]; 82.7% in test [4]; 57.2% in test [5]; 66.1% in [6]. Moreover, the growth in test [7] is 53.5%; in test [8], 37.9%; in [10], 47.9%.

For the compound `CCN(CC)S(=O)(=O)c1ccc(OC)c(NC(=O)c2[nH]c(C)c3c2CCCCC3=O)c1`, the growth in test [1] is 46.9%; in test [2] it was 50%; in test [3], 44%; in test [4] it was 31.5%; in test [5], 53.4%; in [6], 38.3%. Also, the growth in test [7] was 26.9%; in test [8] it was 45.2%; in test [9] it was 41.5%; in test [10], 35.6%.

In the case of `Cc1cc(C)nc(SC2=C(Nc3ccc(O)cc3)C(=O)N(Cc3ccccc3)C2=O)n1`, the growth in [1] is 98.8% [40 µM]; in [2] it was 89.7% [40 µM]; in [3] it was 108% [40 µM]; in test [4], 100% [40 µM]; in test [5] it was 85.3% [40 µM]; in test [6], 38.1% [40 µM]. Also, the growth in test [7] was 78.3% [40 µM]; in [8], 63% [40 µM]; in test [9], 97.6% [40 µM]; in test [10], 108% [40 µM].

On to `COc1cc2c(cc1-c1c(C)noc1C)ncc1nc(C3CCCCC3)n([C@H](C)COC(F)F)c12`, for which the growth in test [1] was 59.9%; in [2], 53.5%; in [3], 40.3%; in test [4] it was 39.4%; in [5] it was 53.2%; in test [6], 34.9%. Besides, the growth in [7] was 25.2%; in [8], 33.4%; in [9], 48.7%; in test [10], 24.7%.

For the compound `CCOC(=O)c1csc(NC(=O)COc2cccc(/C=C3\CSc4ccccc4C3=O)c2)n1`, the growth was 9.12% (active) in [1]; 98.1% in test [2]; 97.1% in [3]; 80.1% in test [4]; 98.4% in test [5]; -79.1% (active) in test [6]. Moreover, the growth is -39.2% (active) in [7], 97.2% in test [8], 87.1% in test [9] and 87.9% in test [10].

For `COc1ccc(SC2c3ccc(C)cc3Oc3nc(N)c(C#N)c(N)c32)cc1` (configuration not stated), the growth in test [1] was -43.8% (active); in test [2], -63.9% (active); in test [3], 5.34% (active); in test [4], -10.6% (active); in test [5] it was -49.6% (active); in test [6], -56.7% (active). Also, the growth is -90.3% (active) in test [7], 19.9% in test [8], -95.4% (active) in test [9] and -66.5% (active) in [10].

Turning to `Cc1nn(-c2ccc(F)cc2)c2ncnc(Nc3ccc(NC(=O)Nc4ccc(Cl)c(C(F)(F)F)c4)cc3)c12`, the growth was 22.4% in [1]; 58% in [2]; 45% in test [4]; 10.9% in [5]; -8.33% (active) in test [6]; 12.1% in [7]. The results for the growth in [8], in test [9] and in test [10] were 50.7%, 40.7% and 4.15% (active), respectively.

For `COc1cc(/C=C/C(=O)c2c(C)oc3nc[nH]c(=O)c23)cc(OC)c1OC`, the growth was 68.9% in [1]; 92.1% in test [2]; 85.8% in test [3]; 101% in test [4]; 83.7% in [5]; 96.4% in test [6]. Moreover, the growth is 47.7% in test [7], 81.6% in test [8], 94.3% in test [9] and 95.4% in test [10].

Consider `CN(C)S(=O)(=O)c1cccc(-c2nc3sc4c(c3c(=O)[nH]2)CCCC4)c1`, for which the growth was 44.1% in [1]; 54% in test [2]; 27.2% in test [3]; 42.7% in [4]; 7.27% (active) in [5]; 11.4% in [6]. Also, the growth was 54.7% in test [7], 25.8% in test [8], -37.1% (active) in test [9] and 64.6% in test [10].

On to `O=C1C=C(O)C(=O)C(CC2=C(O)C(=O)C=C(O)C2=O)=C1O`, for which the growth in test [1] was 113%; in test [2] it was 102%; in test [3], 105%; in [4] it was 104%; in [5] it was 104%; in test [6], 109%. Moreover, the values for the growth in test [7], in [8] and in test [10] were 92.1%, 92% and 115%, respectively.
